# Data as given in PubChem BioAssay (Tox21).
# Where “and” joins values, the source holds several entries; their conditions need not be identical. Identical values can stand only once. Inconclusive results are not listed. Where a call stands in place of a potency, no number is given. Calls of active or inactive are those of the source. No rule for the calls is given here.
# Assay: qHTS assay to identify small molecule antagonists of the estrogen related receptor signaling pathway with the pleiotropic PPARgamma coactivator (PGC) from Tox21 10K library (AID 1224841); also: actives are mostly falling curves and most rising ones were filed inactive; nearly all actives have a fitted effect of over 50% in size
# Conditions: PGC/ERR reporter cell line, ONE-Glo luciferase, 18 h; series mostly up to 92.4 µM
# From the text: U.S. Tox21 Program National Center for Advancing Translational Sciences [NCATS] NIH Chemical Genomics Center [NCGC] U.S. Environmental Protection Agency [EPA] National Institutes of Environmental Health Sciences [NIEHS] National Toxicology Program [NTP] U.S. Food and Drug Administration [FDA] Tox21 Assay Overview: Estrogen related receptors (ERRs), the first orphan nuclear receptors discovered, play an important role in the control of cellular energy metabolism. ERRs are required for high-energy production in response to the environmental challenges. The pleiotropic PPARgamma coactivator (PGC) is a major partner of ERR and a key regulator in energy homeostasis. Together they have been implicated in the etiology of metabolic disorders such as Type 2 diabetes and metabolic syndrome. ERR-alpha was also identified as an adverse marker for breast cancer progression; ERR-alpha-positive tumors have a poor prognosis. To screen and to identify environmental compounds that perturb the ERR and PGC/ERR signaling pathways could provide valuable information for potential therapeutic or preventive measures in the treatment of metabolic disease. For identifying PGC/ERR antagonists, PGC/ERR cell line (provided by NTP) has been used to screen Tox21 10K library.
# Tox21 Assay Protocol Summary: The PGC/ERR cells were dispensed at 2,000 cells/5 ul/well in 1536-well white plates using a Multidrop dispenser. After the assay plates were incubated at a 37 C/5% CO2 incubator for 6 hours, 23 nL of compounds dissolved in DMSO, positive and negative controls or DMSO only was transferred to the assay plate by a pin tool. The plates were incubated at 37 C for 18 hours. 4 ul/well of One-Glo reagent was added into the assay plates using a Flying Reagent Dispenser. After 30-minute incubation at room temperature, the luminescence intensity in the plates was measured using a ViewLux plate reader.
# Potency is read from the fitted curve at half-maximal effect.
SMILES,Potency,"activity, negative = inhibition"
N[C@H]1CN(c2c(F)cc3c(=O)c(C(=O)O)cn(C4C[C@H]4F)c3c2Cl)CC12CC2 (stereo not given in full),inactive,
COC(=O)[C@@H](N)Cc1ccc(O)c(O)c1,inactive,
N[C@@H](C(=O)N[C@@H]1C(=O)N2C(C(=O)O)=C(Cl)CS[C@H]12)c1ccccc1,,-0.314% [at 8.39 µM] (inactive)
O=C(O)CN(CCOCCOCCN(CC(=O)O)CC(=O)O)CC(=O)O,,5.6% [at 0.349 µM] (inactive)
ClC(Cl)(Br)Br,inactive,
CC1=CC(C)C(C=O)CC1 (stereo not given),inactive,
C[C@](N)(Cc1ccc(O)cc1)C(=O)O,,-1.66% [at 8.39 µM] (inactive)
FC(F)OC(Cl)C(F)(F)F (stereo not given),inactive,
COc1ccc2c(c1)CCCC2=O,inactive,
CCCCOCCOCCOCCCC,inactive,
CCOC(=O)[C@H](CCc1ccccc1)N[C@@H](C)C(=O)N1[C@H](C(=O)O)C[C@@H]2CCC[C@@H]21,inactive,
O=C(c1ccccc1)C1CCCCC1,inactive,
COCCCOCCCOC,inactive,
CC(C)(CC(=O)O)C(=O)O,inactive,
Cn1c(N)c(N=O)c(=O)n(C)c1=O,inactive,
O=c1[nH]c(=O)n([C@H]2C[C@H](O)[C@@H](CO)O2)cc1I,inactive,
CCOc1ccc(C(=O)OCCN(CC)CC)cc1,inactive,
N=C(N)c1ccc(OCCCOc2ccc(C(=N)N)cc2)cc1,inactive,
CCOC(C)(C)C,inactive,
Cc1cnc(NS(=O)(=O)c2ccc(N)cc2)nc1,inactive,

SMILES,Potency,"activity, negative = inhibition"
C=C(C)C(=O)OCCCCCCCC(C)C,inactive,
C=C[Si](OC(=C)C)(OC(=C)C)OC(=C)C,inactive,
CCO/C([O-])=N/c1c[n+](N2CCOCC2)no1,inactive,
NS(=O)(=O)c1ccc(C(=O)O)cc1,inactive,
CC(NC(CCc1ccccc1)C(=O)O)C(=O)N1C(=O)N(C)CC1C(=O)O (stereo not given),inactive,
CN(C)CCCSc1ccccc1NC(=O)/C=C/c1ccccc1,inactive,
N=C(N)c1ccc2cc(OC(=O)c3ccc(N=C(N)N)cc3)ccc2c1,inactive,
NC(=O)COCCN1CCN(C(c2ccccc2)c2ccc(Cl)cc2)CC1 (stereo not given),inactive,
C=CCOCC(CC)(CO)COCC=C,inactive,
C1CN(CCOCCN2CCOCC2)CCO1,inactive,
O=Cc1cccc([N+](=O)[O-])c1,24.2 µM (active),
C[N+](C)(C)CC(O)CC(=O)[O-] (stereo not given),inactive,
C/C=C(\C)C#N,inactive,
CC(=O)CC(C)(C)C1CCCCC1,inactive,
COC(=O)CC(C)=O,inactive,
NS(=O)(=O)c1ccccc1Cl,inactive,
COC(=O)c1cc(C(=O)OC)cc(S(=O)(=O)O)c1,inactive,
CN1CCCC1,inactive,
CCCCCCCCS(=O)(=O)Cl,inactive,
CC(C)(c1ccc(O)cc1)c1ccc(O)cc1,60.4 µM (active) and 60.4 µM [inhibitor] (active),
